From PubChem BioAssay AID720709 (National Center for Advancing Translational Sciences (NCATS), 2013)
Screen size: about 360,000 compounds; about 520 (0.14%) were called active. Roughly 3% stayed inconclusive and do not appear here. The call rests on the fitted dose curve; in most records, active means well fitted inhibition curve with a large enough effect; inconclusive means small, poorly fitted or top-dose-only effect; inactive means no such curve, though single readings can be large or run the other way. The list comes from a sample in which actives are over-represented; it also holds similar structures and randomly drawn compounds. A call without a number means that no potency is given here.

molecular target: Rap guanine nucleotide exchange factor 3 (Homo sapiens) (UniProt O95398); test: qHTS for Antagonist of cAMP-regulated guanine nucleotide exchange factor 3 (EPAC1): primary screen; conditions: EPAC1 GEF assay, Rap1b-BODIPY-GDP exchange fluorescence; series mostly up to 115 µM
Sequence (O95398 whole entry, looked up): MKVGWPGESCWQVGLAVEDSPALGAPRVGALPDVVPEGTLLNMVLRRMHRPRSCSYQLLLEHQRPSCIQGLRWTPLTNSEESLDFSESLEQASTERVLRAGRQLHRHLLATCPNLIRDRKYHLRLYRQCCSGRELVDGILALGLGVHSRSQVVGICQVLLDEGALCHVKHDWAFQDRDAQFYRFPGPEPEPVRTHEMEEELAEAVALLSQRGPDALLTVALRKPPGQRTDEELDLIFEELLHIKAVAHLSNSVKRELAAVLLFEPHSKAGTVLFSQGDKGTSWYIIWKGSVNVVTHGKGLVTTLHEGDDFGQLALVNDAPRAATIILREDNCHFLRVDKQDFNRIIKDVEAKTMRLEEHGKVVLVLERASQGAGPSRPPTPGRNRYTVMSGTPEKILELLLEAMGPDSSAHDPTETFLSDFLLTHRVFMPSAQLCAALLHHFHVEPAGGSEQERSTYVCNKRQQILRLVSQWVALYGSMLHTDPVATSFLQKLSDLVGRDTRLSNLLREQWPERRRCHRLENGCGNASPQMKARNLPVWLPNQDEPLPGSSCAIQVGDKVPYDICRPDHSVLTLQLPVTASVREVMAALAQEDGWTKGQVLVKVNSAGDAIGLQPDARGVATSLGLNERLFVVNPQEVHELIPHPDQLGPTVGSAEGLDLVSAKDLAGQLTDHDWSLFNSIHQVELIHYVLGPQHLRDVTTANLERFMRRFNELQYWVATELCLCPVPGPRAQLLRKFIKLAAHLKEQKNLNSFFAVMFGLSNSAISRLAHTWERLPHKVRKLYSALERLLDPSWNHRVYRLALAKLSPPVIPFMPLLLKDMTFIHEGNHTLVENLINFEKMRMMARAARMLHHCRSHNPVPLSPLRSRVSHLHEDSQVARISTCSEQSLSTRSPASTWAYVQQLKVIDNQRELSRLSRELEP
From the text: In multi-cellular eukaryotic organisms, the effects of cAMP are transduced by two ubiquitously-expressed intracellular cAMP receptors, the classic protein kinase A/cAMP-dependent protein kinase (PKA/cAPK) and the more recently discovered exchange protein directly activated by cAMP/cAMP-regulated guanine nucleotide exchange factor (EPAC/cAMP-GEF). Both PKA and EPAC are ubiquitously expressed in all tissues, and an increase in intracellular cAMP levels will lead to the activation of both PKA and EPAC. Therefore, careful dissections of the individual role and relative contribution of EPAC and PKA within the overall cAMP signaling in various model systems are critical for further elucidating the mechanism of cAMP signaling. To date no EPAC-specific antagonists and agonist, as well as isoform-specific agonists have been reported, and developing EPAC-specific pharmacological probes to determine the physiological functions that EPAC play in the overall cAMP-mediated signaling remains a major challenge within the research field. Furthermore, identified regulators of EPAC may lead to new mechanism-based therapeutic strategies specifically targeting the EPAC / cAMP-signaling components as EPAC has been implicated to play important roles in major human pathological conditions such as diabetes, heart disease, and cancer. This qHTS will be used to screen the Molecular Libraries Small Molecule Repository (MLSMR) as a concentration-titration series using the NCGC unique quantitative screening (qHTS) platform to find inhibitors for EPAC1. In addition, this assay will also be used as a counterscreen for the EPAC2 qHTS. This fluorescent based assay is developed and validated for EPAC1 that measures exchange using EPAC effector Rap1 complex with BODIPY-GDP, a GDP analog with a tethered fluorophores. Inhibitors are identified by monitoring the change in fluorescence signal as the exchanged free BODIPY-GDP has a reduced fluorescence compared to Rap1-bound BODIPY-GDP. Decrease in signal (inhibition) is the desired outcome for the EPAC1 antagonist while no activity in this assay is desired for the EPAC2 antagonist counterscreen. de Rooij, J., Zwartkruis, F. J., Verheijen, M. H., Cool, R. H., Nijman, S. M., Wittinghofer, A., and Bos, J.L. (1998) Nature 396, 474-477 [2] Kawasaki, H., Springett, G. M., Mochizuki, N., Toki, S., Nakaya, M., Matsuda, M., Housman, D. E., and Graybiel, A. M. (1998) Science 282, 2275-2279 NIH Chemical Genomics Center [NCGC] NIH Molecular Libraries Probe Centers Network [MLPCN] MLPCN Grant: NS066510 Assay Submitter (PI): Xiaodong Cheng, The University of Texas, Medical Branch
Briefly, three uL of reagents (100 nM EPAC1, 250 nM RAP1B-BODIPY-GDP, 50 uM GDP) were dispensed into a 1536-well Greiner black solid-bottom medium binding assay plate. Controls and test compounds (23 nL) were transferred to the plate via a Kalypsys pin tool equipped with a 1536-pin array. The plates were centrifuged at 1,000 rpm for 15 seconds followed by 5 minute incubation at room temperature. The assay plates were read at 5 minute intervals for 30 minutes in the ViewLux plate reader using 480nm excitation and 540nm emission filters. The results were normalized to the […] positive control ATA and DMSO.
Potency means the concentration at half of the fitted maximal effect.

Row | Structure (SMILES) | Potency
1 | COc1ccc(NC(=O)C(c2ccncc2)n2c(=O)c(-c3cc4ccccc4[nH]3)nc3ccccc32)cc1 (stereo not drawn) | inactive
2 | N#Cc1ccc(-c2nc3c(Cl)cc(C(F)(F)F)cn3c2Cc2ccccc2C(F)(F)F)cc1 | inactive
3 | CCCCc1c(-c2ccc(Br)cc2)ncn1CCc1ccccc1OC | inactive
4 | COc1ccc(-c2cc3n(n2)CCc2nc4ccccc4n2-3)cc1 | inactive
5 | C#CCOCCOCCOCCNc1nc(N2CCN(C(=O)CCCCCCCCCCNC(=O)[C@H]([C@@H](C)CC)n3cc(CCCCN=C(N)N)nn3)CC2)nc(N2CCN(C(=O)CCCCCCCCCCNC(=O)[C@H](CO)n3cc(CCCSC)nn3)CC2)n1 | 44.7 µM (active)
6 | CC(C)(C)C1CCC(=O)N2CCC[C@]2(c2ccccc2)C1 (stereo partly drawn) | inactive
7 | O=C(C[C@H]1CC[C@H]2[C@@H](COC[C@H](O)CN2C(=O)c2ccccn2)O1)N1CCN(c2ccccc2)CC1 | inactive
8 | CCC(=O)N1Cc2cc(C(=O)NCc3cccc(F)c3)nc(-c3cccc(C4=CCCC4)c3)c2[C@H]1CCO | inactive
9 | CCC(C(=O)NCc1ccccc1)n1c(Cc2cc(F)cc(F)c2)nc2ccccc21 (stereo not drawn) | inactive
10 | O=c1[nH][nH]c2c1[C@H](c1ccc(Cl)cc1)O[C@H](CCc1ccccc1)C2 | inactive
11 | Nc1nc2c(Br)ccc(Br)c2cc1C(=O)NCCc1ccccc1 | inactive
12 | CCCc1nc2ccccc2n1C(C)C(=O)NC(C)(C)C (stereo not drawn) | inactive
13 | Cc1ccc(C(=O)Nc2c(-c3ccccc3)[nH][nH]c2=O)cc1 | inactive
14 | O=C(C[C@H]1CC[C@@H](NC(=O)c2ccncc2)[C@@H](CO)O1)NCC1CC1 | inactive
15 | FC(F)(F)c1cccc(-c2nc3ccccc3n2C(c2ccccc2)c2nc3ccccc3[nH]2)c1 (stereo not drawn) | inactive
16 | NC1=CC(=O)C(=O)c2cccnc21 | 56.2 µM (active)
17 | CCOC(=O)N1CCN(C(=O)C[C@@H]2C[C@@]3(C(=O)OC)CC(C)(C)CC=C3N(Cc3ccco3)C2=O)CC1 | inactive
18 | CCCCCCN1CCN(C2CN(Cc3cn(Cc4ccc(F)cc4)nn3)S(=O)(=O)C2)CC1 (stereo not drawn) | inactive
19 | CCCCC[C@H](C)N1C[C@@H](COCc2ccccc2)Oc2cc(N3CC[C@@H](N(C)C)C3)ccc2S1(=O)=O | inactive
20 | CC(C)C1C(=O)N(Cc2cn(CCC3OCCO3)nn2)CCS(=O)(=O)N1Cc1ccc(-c2ccccc2C(F)(F)F)cc1 (stereo not drawn) | inactive

Row | Structure (SMILES) | Potency
21 | Cc1cc2nc(-c3ccc(F)cc3)c(Cc3ccsc3)n2c(C)c1Br | inactive
22 | Cc1[nH]c2ccccc2c1C(=O)c1cc([C@H](NC(=O)OC(C)(C)C)C(C)C)sc1N | inactive
23 | COc1ccc(C(C#N)=C2C=CC(=NO)c3ccccc32)cc1 | inactive
24 | CC(C)NC(=O)N1Cc2cc(C(=O)NCC(F)(F)F)nc(-c3cccc(-c4cc5ccccc5o4)c3)c2[C@@H]1CCO | inactive
25 | CCOC(=O)N1C(=O)C[C@](Sc2ccc(C)cc2)(C(=O)OC)[C@H]1c1ccccc1 | inactive
26 | CCOC(=O)c1ccc(-c2ccc3ncnc(N(C)Cc4sccc4C)c3c2)o1 | inactive
27 | CC1(C(=O)NCc2ccccc2)CSCC(=O)N1CCCN1CCOCC1 (stereo not drawn) | inactive
28 | CCOC(=O)[C@]12CCCC=C1N(CCC1=CCCCC1)C(=O)[C@H](CC(=O)N1CCN(C(=O)c3ccco3)CC1)C2 | inactive
29 | CC1(C)OC(=O)C2=C(C[C@@H](C3CC3)O[C@H]2c2ccc(Cl)cc2)O1 | inactive
30 | COCCNC(=O)C1C(=O)Nc2ccccc2C(=O)N1c1ccc2c(c1)OCCO2 (stereo not drawn) | inactive
31 | Cc1ccc(-c2c(N)nc3ncccn23)cc1 | inactive
32 | CCOC(=O)c1cc2cc(OC)ccc2n1C1CCN(C)CC1 | inactive
33 | CC1(C)OC(=O)C2=C(C[C@@H](C3CCCC3)O[C@@H]2c2ccc(Cl)cc2)O1 | inactive
34 | COc1ccc(C2=NN(C(=O)c3ccccc3C(=O)O)C(c3ccccc3O)C2)cc1 (stereo not drawn) | inactive
35 | Cc1ccc(S(=O)(=O)N[C@H](CO)C(C)C)cc1 | inactive
36 | C=C1C(=O)OC2C1CCC(C)=CCCC1(C)OC21 (stereo not drawn) | inactive
37 | CO[C@@H]1CN(C)C(=O)c2cc(NC(=O)C3CC3)ccc2OC[C@H](C)N(C(=O)CN2CCOCC2)C[C@@H]1C | inactive
38 | CC1(C)OC(=O)C2=C(C[C@@H](C3CCCCC3)O[C@@H]2c2ccc(Cl)cc2)O1 | inactive
39 | COC(=O)c1ccc2c(c1)S(=O)(=O)NC2C (stereo not drawn) | inactive
40 | CN1CCN(c2ccc3c(c2)OC[C@H](Cc2ccccc2)NS3(=O)=O)CC1 | inactive

Row | Structure (SMILES) | Potency
41 | N#Cc1ccc(C(C(=O)NCc2ccccc2)n2c(=O)c(-c3ccco3)nc3ccccc32)cc1 (stereo not drawn) | inactive
42 | CCCCc1c(-c2ccc(Cl)cc2)ncn1CCc1ccccc1OC | inactive
43 | COC(=O)C[C@H]1C=C[C@H](NC(=O)c2ccc(F)cc2)[C@@H](CO)O1 | inactive
44 | CCOC(=O)[C@]12CCC=C1N(Cc1cccc3ccccc13)C(=O)[C@H](CC(=O)NCc1cccc(C(F)(F)F)c1)C2 | inactive
45 | CCCCCc1c(Cc2ccccc2)ncn1CCc1ccccc1OC | inactive
46 | CC1(C(=O)Nc2ccc3c(c2)OCCO3)CSCC(=O)N1CCOc1ccccc1 (stereo not drawn) | inactive
47 | CC(C)C[C@H]1CNC(=O)C(=O)N1C[C@H]1CCCN1C[C@H](Cc1ccc(O)cc1)N1C[C@H](CC(C)C)N(CC2CCCCCC2)C(=O)C1=O | inactive
48 | C=CCC[C@@H](CCCCC)OC(=O)/C=C/[C@@H](O)[C@H](O)C[C@H](O)CC=C | inactive
49 | COC(=O)[C@@]1(Sc2ccc(C)cc2)CC(=O)N(c2cccc(SC)c2)[C@@H]1c1ccccc1 | inactive
50 | CC(C)OC(=O)CC(=O)CC(O)c1cccc([N+](=O)[O-])c1 (stereo not drawn) | inactive
51 | COC(=O)C1(C(=O)OC)C[C@H](c2ccccc2)N(Cc2ccccc2OC)[C@@H]1c1ccccc1 | inactive
52 | Nc1[nH]c(C(=O)c2ccccc2)c(-c2ccncc2)c1C(=O)NCc1cccc2ccccc12 | inactive
53 | CCCCC[C@H](C)N1C[C@@H](COCc2ccccc2)Oc2cc(N3CCC[C@@H]3CO)ccc2S1(=O)=O | inactive
54 | CCCCCc1c(-c2ccc(OC)c(OC)c2)ncn1CCc1ccccc1OC | inactive
55 | COC(=O)[C@]12CCCCC=C1N(Cc1ccccc1)C(=O)[C@H](CC(=O)NCc1ccc(C)o1)C2 | inactive
56 | CCCNC(=O)c1cc2c(c(-c3cccc(-c4ccc(C#N)cc4)c3)n1)[C@@H](CCO)N(C(=O)CC)C2 | inactive
57 | CCc1nnc(NS(=O)(=O)c2ccc(NC(=S)NC(=O)/C=C/c3cccs3)cc2)s1 | 35.5 µM (active)
58 | Cc1ccc(-c2nc3c(C)cc(Br)cn3c2Cc2ccccc2)cc1 | inactive
